Screening data from PubChem.
Rows were chosen to be rich in hits. Some 3.5% of all compounds tested hit in one or more screens of this group.
BoNT F protease: inhibitors of Botulinum neurotoxin F light chain protease; Multiplex microsphere protease cleavage assay, flow cytometry; inhibition, % at 10 µM; 360,000 compounds, 0.22% hits; in the data active = inhibition above about 35%, passing the limit was not always enough; inconclusive = no clear call, values can overlap the other calls; note: plate controls were buffer without enzyme for full effect and enzyme alone for no effect
Anthrax LF prot: blocks Bacillus anthracis lethal factor protease. P15917. multiplex microsphere protease cleavage assay, LF. inhibition, % at 10 µM. 360,000 compounds, 0.12% hits; note: plate controls were buffer without enzyme for full effect and enzyme alone for no effect
Target sequence (P15917 whole entry, looked up): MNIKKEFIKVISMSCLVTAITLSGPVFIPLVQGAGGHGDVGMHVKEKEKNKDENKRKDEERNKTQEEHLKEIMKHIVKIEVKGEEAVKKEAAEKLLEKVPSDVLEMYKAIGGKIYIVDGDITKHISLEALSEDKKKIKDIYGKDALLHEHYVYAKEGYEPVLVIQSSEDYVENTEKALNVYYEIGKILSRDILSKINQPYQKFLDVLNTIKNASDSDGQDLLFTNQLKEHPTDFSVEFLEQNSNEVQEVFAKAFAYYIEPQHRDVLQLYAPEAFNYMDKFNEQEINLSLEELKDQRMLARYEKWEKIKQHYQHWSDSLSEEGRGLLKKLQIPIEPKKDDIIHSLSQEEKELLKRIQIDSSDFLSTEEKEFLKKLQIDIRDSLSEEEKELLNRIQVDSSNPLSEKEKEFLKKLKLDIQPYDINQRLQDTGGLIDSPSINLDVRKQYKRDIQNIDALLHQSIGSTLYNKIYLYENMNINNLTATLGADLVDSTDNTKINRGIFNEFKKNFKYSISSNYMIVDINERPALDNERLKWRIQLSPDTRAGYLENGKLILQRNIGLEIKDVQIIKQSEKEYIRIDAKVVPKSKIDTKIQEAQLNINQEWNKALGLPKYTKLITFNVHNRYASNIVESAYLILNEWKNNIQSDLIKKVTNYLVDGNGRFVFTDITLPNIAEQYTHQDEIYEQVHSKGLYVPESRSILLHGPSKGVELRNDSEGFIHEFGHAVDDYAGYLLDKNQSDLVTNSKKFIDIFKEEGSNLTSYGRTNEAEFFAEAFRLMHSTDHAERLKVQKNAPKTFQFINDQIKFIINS
Bead autofluor: compound fluorescence in toxin protease inhibitor counterscreen. fluorescence intensity (no concentration beside the values). compound autofluorescence counterscreen, microsphere flow cytometry; hits give high values. 360,000 compounds, 3.1% hits; in the data active = fluorescence intensity above about 16000; inconclusive = no clear call, values can overlap the other calls
BoNT A protease: BoNT A light chain protease inhibition | AID 588499 | multiplex microsphere protease substrate cleavage, flow cytometry | 360,000 compounds, 0.17% hits | inhibition, % at 10 µM; note: plate controls were buffer without enzyme for full effect and enzyme alone for no effect
Starred values were filed as active, the others as inactive; ? = inconclusive; + = active, no number. Cut-off read from the data, not from the text of the source, unless noted: active = inhibition above about 30%; inconclusive = no clear call, values can overlap the other calls; inactive = below that.

SMILES	BoNT F protease	Anthrax LF prot	Bead autofluor	BoNT A protease
O=C(Nc1ncc(Cc2ccccc2)s1)c1cccs1	-7	0	2819	0
CN(C)/C=C/C(=O)c1ccc(Cl)cc1	-7	?	?	?
Cc1nc2ccc3[nH]snc3c2n1	2	-1	23032*	0
Cc1cccc(C)c1NC(=O)CCN1C(=O)C2C3CCC(C3)C2C1=O (stereo not drawn)	-3	-2	24501*	-3
CCC(C)c1c(NS(=O)(=O)c2ccc(C)cc2)o[nH]c1=O (stereo not drawn)	-4	0	3583	0
CC(C)C(=O)N1CCN(c2nc(-c3ccc(Cl)cc3)cs2)CC1	-4	2	2506	-1
COC(=O)NNC(=O)c1ccccc1C	3	0	22876*	?
O=C(Nc1ccon1)c1ccccc1F	-1	3	23297*	1
CC1(c2ccccc2)NC(=O)N(CC(=O)NNC(=O)c2cccc(Cl)c2)C1=O (stereo not drawn)	-9	-4	5224	2
Cc1cccc(NC(=O)c2cc3n(n2)C(C(F)(F)F)CC(c2ccc4c(c2)OCO4)N3)c1 (stereo not drawn)	1	1	22193*	3
CC(C)c1ccc(NC(=O)Cn2c(=O)oc3cccnc32)cc1	?	-12	4056	?
CCN(CC)c1ccc(C(=O)OCC(=O)Nc2ccc3[nH]c(=O)[nH]c3c2)cc1	-7	0	2540	-1
Cc1cc(/C=C\c2ccc3cc(N(C)C)ccc3[n+]2C)c(C)n1-c1ccccc1	+	-107	3555	16
CCOC(=O)c1c(NC(=O)C(Sc2ccccc2)c2ccccc2)sc(C(N)=O)c1C (stereo not drawn)	0	1	23438*	-1
COc1ccc(C2=CCCC2)c(OC)c1	5	1	3539	0
Cc1ccc2c(Cl)c(C(=O)NCc3cccnc3)sc2c1	0	2	20230*	?
CCOC(=O)c1c(-c2ccccc2Cl)cn2ccccc12	3	-8	21999*	2
CCOc1ccc(N2C(=O)/C(=C/c3ccco3)C(=O)NC2=S)cc1	47*	-11	2781	3
O=C(CSc1nc2ccccc2[nH]1)N1CCN(c2ccccc2)CC1	-1	-4	9319	0
O=S(=O)(N/N=C/c1cn(Cc2ccccc2)c2ccccc12)c1ccccc1	5	-2	22504*	2
CNC(=O)C1CCC(=O)N1Cc1c[nH]c2ccccc12 (stereo not drawn)	8	6	4187	0
CCOC(=O)N1CCN(S(=O)(=O)c2c[nH]c(C(=O)OC)c2)CC1	0	-3	5246	-1
CC1(c2nnnn2-c2ccc3c(c2)OCCO3)CCC(=O)N1CCOc1ccccc1 (stereo not drawn)	5	3	6008	1
CS(=O)(=O)n1nc(-c2ccc(Cl)cc2)nc1SCc1ccccc1	-6	-1	24875*	-4
CCN(CC)c1ccc2cc(-c3nc(-c4cc5ccccc5oc4=O)cs3)c(=O)oc2c1	23	47*	7684	87*
SMILES	BoNT F protease	Anthrax LF prot	Bead autofluor	BoNT A protease
Cc1ccc(C(=O)Nc2ccc(S(=O)(=O)N3CCCC3)cc2)o1	-3	0	5745	1
CCOc1ncccc1C(=O)Nc1ccc(C)cn1	-3	0	6566	0
CCn1nc(C)c(C(=O)Nc2cc(Oc3cc(C)cc(C)c3)cc([N+](=O)[O-])c2)c1C	1	-2	22749*	?
CC(=O)c1cccc(NC(=O)c2ccccc2N(Cc2ccccc2)S(C)(=O)=O)c1	?	-1	4077	-3
COc1ccc(-c2cnn3c(N)c(S(=O)(=O)c4ccccc4)cnc23)cc1	-2	-3	20604*	-1
C[N+]1(CC(=O)Nc2ccc(F)cc2)CCN(C(=O)c2ccco2)CC1	3	-2	16539*	0
NC1=NC(=O)/C(=C/c2cccs2)S1	-2	-1	23925*	-1
Cc1ccc(S(=O)(=O)N(CC(O)CN2C(=O)NC(C)(C)C2=O)c2ccccc2)cc1 (stereo not drawn)	-4	1	3026	0
COc1ccc(NC(=O)CC(Cc2ccccc2)C(=O)O)cc1 (stereo not drawn)	0	-3	22709*	0
CC1Sc2ccc(S(=O)(=O)N3CCC(C(=O)NCc4ccccc4)CC3)cc2NC1=O (stereo not drawn)	-1	0	5834	0
CN1CCN(c2ccccc2NC(=O)Cc2ccc(Cl)cc2)CC1	2	1	21557*	5
N#Cc1ccsc1NC(=O)CSc1ncn[nH]1	1	0	22762*	3
CCN(CC)CCCNC(=O)Cn1nc(-c2ccccc2)ccc1=O	0	-2	20162*	1
CC(C#N)On1c(SC(C)C#N)nc2ccccc2c1=O (stereo not drawn)	-6	-4	25088*	-4
Cc1ccc(C(=O)NCc2ccccc2)c(F)c1F	-1	-1	4582	0
O=C(CN(C(=O)CNC(=O)c1ccco1)c1cccc(F)c1)NC1CCCCC1	3	-8	3026	2
